# In all, about 4,500 sequences were measured (“median log2 fold change of GCK-ALFA target abundance (FLAG IP / Myc IP barcode read proportion)”: median about 0.078, lowest 2% from about -0.6 on). The full list was thinned out, with the lowest values kept by preference.
# B1: GBRAP_35_5522 (protein)
# chain: DSDTLTVEMLVATIEDLTLAVPDMDVETAVQIATQLIKAAEELAKDIKNNVEGLKKLRDALAKLRDALEKHYGDDPLAQQVIAQIDKLIAEIDKMIKEAK
# B2: GBRAP_95_7082 (protein)
# chain: EEDLETLEDLAQTAIDLYEAGFEEQAARAAKAAAEELEELGYKVADKELLTKLLTYAADLAPKYFDEEEIERWLKIAEATGAPQSIIDALRAALAAKKAA
# B3: GBRAP_125_2963 (protein)
# chain: SEEEDLKALATLAKALGFDEDDVAEAVELARKFGIKNTVIALFLAEGYEEVAELVEKLTEEEVREVLKELAKEIEANPDLTPEEVVELAKKLLEKKIAKK
# B4: GBRAP_39_5686 (protein)
# chain: EEEEENEDVVSYLEGLAAKYLYETGKSLEEAFEEAKKILLKLAEEHPELKELIEKLIELAEKKGEEAKLALIGIAVLVKQGTPLEEIKENIEKVIAYFES
# B5: GBRAP_39_5685 (protein)
# chain: EEEEEDENVVSYLEGLAAARLYETGKSLEELFEEAKKILKALAKEEPELKELIEELIELAEKKGDEAKLALIGIAVLVEEGTPLEEIKENIEKVINYFKK
# B6: GBRAP_125_3124 (protein)
# chain: AEAQALADLAAVLKALGFDDEDVAEAVELAAAHSIRGTLYAALLALGDEEGADLVAKLTEEQTKEVVAAVNAWLKAHPDATPEEVKEKLLALLKEAVAAS
# B7: GBRAP_160_4816 (protein)
# chain: MEKVEELLKEAEEDLLDTAEASKDLPIEDRAALLRAEGYTSILELKEELNLSDETEDKLVAIVDELVARLLANPDLTPEEVLALVKEAYEKMKKIVLEEA
# B8: GBRAP_11_2768 (protein)
# chain: KKEELKKAAELAEKAAKTVEKLLKEGVDNEELLKEIEELLKELKKLTEKYGNEDMKKLVKIAEELLEEIKKDPENAEEYAKELKATLDVLAGQYLLEAEE
# B9: GBRAP_128_3156 (protein)
# chain: SVEEVRKKTRELLEKIKESDDETARELARELFELIGTLSPEEAEAAVEVILERLPELSEEKLEILADVAREMMPKYDPYKANLLAEVEVEALNEAEELEE
# B10: GBRAP_160_4781 (protein)
# chain: SEKKEKLKKAIEEAAKEIKEAIDTESPEQVLTVVRGEGGDILQEAEELGIDNEEALEGLDKGIKELEAAMKAAADASPEEKKAIVDKAKEKMIETLDKLT
# B11: GBRAP_52_5905 (protein)
# chain: MRARLRADLEEIIAAVRAGDLEAARAKARELAETYDDEELELAAEELAALVLEAPREDLPAWWRTAEIIAEALEEAGRDEVLADLVLSRTAAAIHEVLQR
# B12: GBRAP_184_5056 (protein)
# chain: MIHEKVIKAETLEELEEKLEELEEELKDFKGELIVHVEIPEFTEEMIELIIERLKRILENGYVSSVTLGLDGKMSEEVVDLAIKLADEAGIKLVIALEEE
# B13: GBRAP_14_3829 (protein)
# chain: MEEIEAVIEEAREDLIELFEEIVPEKAEELAEAVEEVFEELKRRIKETGNVEEAIEEARERLKEEAKKILADEPEEIRNLVLAAIDIEFAELEEEIEELL
# B14: GBRAP_160_4075 (protein)
# chain: SKETEELKKEIKEIAEEAIEFIKESNLENQIAIAEMMAGDILMLVFEAPFISDEDEERIDKILDKYVELLKENKDWSLEEKEEIIKEMAEEVIKEVEKAS
# B15: GBRAP_11_2853 (protein)
# chain: KKEKLKEIAELAEEAIKLLEELLKKGVDDEELQKKILEKLKELLELVKKYLDEADVKLAEYALESFEKSLKDPENAEEYVNEALAFLRVLLGNVLLEIDE
# B16: GBRAP_78_6627 (protein)
# chain: EVEELLEKALEKVEEAAKLATKIPSEKAIDILDELIDAFEYLEEAIEEGGDLEKIEKALKELKKALELIKEQNDPKLEPLKKEVEEAIKLLEKAKKKIKE
# B17: GBRAP_177_5010 (protein)
# chain: SRLAEIEAAADDPEALLALVAATDLRELSREELLALLRALARAIAREGPRPELLEAAVRVAVALITDHGVSLAEVVAILIEHADPDTVEEVVERVAERLA
# B18: GBRAP_39_5638 (protein)
# chain: SREEEAEETFDYLEALGAKLLSERGISLDELLEEEYKYAREAFKDDPELLAAIDELYELALKGDDTDKLAAAGAFSLVREGKSKEEVLEAVELLIYYLKS
# B19: GBRAP_160_4650 (protein)
# chain: EERKEKLKERIKELIEEAYEMMKGETHEERIAIARVMGGDIILELDEDEGVSDEAIEEVDKIMDEFVATLEANPDLTDEEIRALLEEMLKKIFEIIDKYT
# B20: GBRAP_9_7158 (protein)
# chain: MDELVAKLREVIEDAFEEIKEVVPEEVKPIVEKLREEAEKRLEELEEDPEATPEELVEEAKRILREFRERMKKEVDEETAKIVDAIVDTAELEIEEIEEE
# B21: GBRAP_39_5717 (protein)
# chain: EEEEEAENIFSYYEAVGAAEMYKRGISLEELFERTLAEARELAADDPELLAALEELEELALKAGDEAKLAATGIMVRLVEGAPREEVLADLKKLIAYLKS
# B22: GBRAP_160_4742 (protein)
# chain: KEELEKLKKEIEEIFKEGIELLKESEKEEALTIVRGIMGDVIMEVMSSEAASDELEEKIAEIADKAIEEVEKNKDAPIEKVIEIVEKAREEILKLIEEEI
# B23: GBRAP_160_4574 (protein)
# chain: SEEMKKLKEEIKEITEEAKEFIEGQSREEQIAIVKVAMGDILLLLDENPLVSDETEDKAAAIGDALIAYIEAHPDLTAEEIKELLEKATEEIIKLIEKEE
# B24: GBRAP_128_3555 (protein)
# chain: STEEVVEEAEELLEKIKESDEEEAREYARELVRLLASVDEESREAIVKVILERLPELTVEQLEILADVFREERPKVDPDVANALAEIEVEALNVALEKEE
# B25: GBRAP_137_3630 (protein)
# chain: ATVEIEVEEYEDVVEITVTLKDAAKAEAVKELVLDVAHEHGALAVSVEVEEDGTLVVTVWVPREKAEAFLEALVRRLQTELGLRVRVRNLDTGEEEEFEP
# B26: GBRAP_128_3422 (protein)
# chain: SRAAAVARARALLEAMKTADDATAAALADELAALFASADLETAEAIAEVIRAEIPKLTAKQLDILADAFRAALPKLTPEKANIAADVIVDLLNEREELEE
# B27: GBRAP_128_3379 (protein)
# chain: MDEEKLERVRELVRRAIESDVEETRELTREVVRLMGTLSPEEREAAAEIVIEALPEFSREKLDAIADTIRELRPELDPLGQELAAEVEVAALNRAEELEE
# B28: GBRAP_52_6373 (protein)
# chain: MEERARELARRILELAEAGDEEGLREEVRRIVEEESDELIAAVLRELRDMILTEPGLDPEALLTAAATLASEVLEAEKGTPETWAALTELLAAALALEQA
# B29: GBRAP_52_5974 (protein)
# chain: MEEEMRKLAKEIVALILAGDEAGARALLEEIAATKTEEEITLLFKELAKLAKTATPEERDAIVEAALLAEDIALAAGFDEAVMDSNLADVVKAAVDAEKA
# Target: GABARAP, O95166
# Sequence (O95166 whole entry, the tested form may be a part): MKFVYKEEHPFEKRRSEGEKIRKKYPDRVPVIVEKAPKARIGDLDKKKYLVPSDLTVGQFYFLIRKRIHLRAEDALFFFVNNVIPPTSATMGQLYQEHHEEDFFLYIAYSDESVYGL
# Assay: median log2 fold change of GCK-ALFA target abundance (FLAG IP / Myc IP barcode read proportion) (log2 ratio); each designed protein is fused to an ALFA-tag nanobody in HEK293 cells to bring the named protein to FLAG-tagged glucokinase (GCK); Myc marks an untargeted standard; higher = target protein stabilised (more abundant)
# Details: target protein: 3xFLAG-MCP-GCK-ALFA reporter; HEK293 landing pad (RPLP)
# Method in brief: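 An ALFA-nanobody-fused binder library was recombined into HEK293 landing-pad cells and induced with 2 μg mL^−1 doxycycline. Cells were transfected with a plasmid expressing a FLAG-tagged target and a Myc-tagged standard. After 48 h, lysates underwent anti-FLAG and anti-Myc immunoprecipitation, and circular RNA barcodes were reverse transcribed, amplified and sequenced. Target abundance is the per-binder median log2 ratio of FLAG to Myc barcode read proportions. Barcodes needed ≥10^−7 proportion in both replicates, binders ≥3 barcodes per replicate, and a 10^−6 pseudocount was added; the two replicates were pooled.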
row,Binder,median log2 fold change
1,B1,-0.0356
2,B2,0.268
3,B3,-0.725
4,B4,0.293
5,B5,-0.604
6,B6,-0.452
7,B7,0.0572
8,B8,0.117
9,B9,-0.269
10,B10,0.333
11,B11,-0.658
12,B12,0.234
13,B13,-0.798
14,B14,-0.29
15,B15,0.174
16,B16,-0.061
17,B17,0.0662
18,B18,0.2
19,B19,-0.715
20,B20,0.0143
21,B21,0.239
22,B22,0.15
23,B23,-0.302
24,B24,-0.0585
25,B25,-0.302
26,B26,-0.139
27,B27,0.284
28,B28,-0.998
29,B29,-0.0573
